Results reported in PubChem BioAssay AID1159580 (chemical genetic matrix, 2015).
Among all 5,500 compounds or so, about 2,000 (36%) were called active. Inconclusive results (about 18%) are left out. No stated cut-off is given here; in the data, active means normalized growth mostly below about 0.91 (no sharp cut-off); inconclusive means no clear call, values can overlap the other calls; inactive means mostly above about 0.92. The list shows a part of the results.

Assay: chemical genetic growth profiling, strain panel (AID 1159580);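 further: tested at 20 µM; growth read once vehicle control cultures reached saturation at 30 °C; 1 = growth at the plate median or of vehicle wells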
Conditions: S. cerevisiae deletion strains, growth OD

Measured: normalized growth

CCOc1ccc2c(c1)C(C)=CC(C)(C)N2
inactive: locus YAL013W, strain DEP1, stronger effect = lower value 0.99 | locus YAL021C, strain ccr4, stronger effect = lower value 0.99 | locus YAL026C, strain drs2, stronger effect = lower value 0.983 | locus YAL030W, strain snc1, stronger effect = lower value 0.996 | locus YBL061C, strain skt5, stronger effect = lower value 0.988 | locus YBR009C, strain hhf1, stronger effect = lower value 0.996 | locus YBR021W, strain FUR4, stronger effect = lower value 0.983 | locus YBR023C, strain chs3, stronger effect = lower value 0.994 | locus YBR171W, strain sec66, stronger effect = lower value 0.982 | locus YBR229C, strain ROT2, stronger effect = lower value 0.986 | locus YBR231C, strain swc5, stronger effect = lower value 0.991 | locus YBR279W, strain paf1, stronger effect = lower value 0.99 | locus YCL011C, strain gbp2, stronger effect = lower value 0.989 | locus YCL016C, strain dcc1, stronger effect = lower value 0.995 | locus YCL029C, strain bik1, stronger effect = lower value 0.959 | locus YCL061C, strain MRC1, stronger effect = lower value 0.994 | locus YCL069W, strain vba3, stronger effect = lower value 0.987 | locus YCR088W, strain abp1, stronger effect = lower value 0.983 | locus YDL005C, strain med2, stronger effect = lower value 0.974 | locus YDL035C, strain GPR1, stronger effect = lower value 1.01 | locus YDL040C, strain nat1, stronger effect = lower value 0.987 | locus YDL074C, strain BRE1, stronger effect = lower value 0.973 | locus YDL101C, strain DUN1, stronger effect = lower value 0.976 | locus YDL134C, strain PPH21, stronger effect = lower value 0.983 | locus YDL185W, strain tfp1, stronger effect = lower value 0.977 | locus YDL192W, strain arf1, stronger effect = lower value 0.984 | locus YDR001C, strain nth1, stronger effect = lower value 0.986 | locus YDR069C, strain doa4, stronger effect = lower value 0.995 | locus YDR101C, strain arx1, stronger effect = lower value 0.984 | locus YDR137W, strain rgp1, stronger effect = lower value 1.01 | locus YDR150W, strain NUM1, stronger effect = lower value 0.993 | locus YDR159W, strain sac3, stronger effect = lower value 0.989 | locus YDR162C, strain NBP2, stronger effect = lower value 0.99 | locus YDR195W, strain ref2 0.98 | locus YDR297W, strain sur2, stronger effect = lower value 0.989 | locus YDR318W, strain mcm21, stronger effect = lower value 0.987 | locus YDR334W, strain swr1, stronger effect = lower value 0.975 | locus YDR335W, strain msn5, stronger effect = lower value 0.995 | locus YDR388W, stronger effect = lower value 0.984 | locus YDR392W, strain spt3, stronger effect = lower value 0.95 | locus YDR502C, strain sam2, stronger effect = lower value 0.993 | locus YEL003W, strain gim4, stronger effect = lower value 0.992 | locus YEL037C, strain rad23, stronger effect = lower value 0.984 | locus YEL061C, strain CIN8 (second series), stronger effect = lower value 0.99 | locus YEL061C, strain CIN8, stronger effect = lower value 0.997 | locus YER015W, strain faa2, stronger effect = lower value 0.99 | locus YER016W, strain bim1, stronger effect = lower value 0.999 | locus YER110C, stronger effect = lower value 0.979 | locus YER111C, strain swi4, stronger effect = lower value 0.982 | locus YER155C, strain BEM2 (second series), stronger effect = lower value 0.98 | locus YER155C, strain BEM2, stronger effect = lower value 0.989 | locus YER167W, strain BCK2, stronger effect = lower value 1 | locus YFR010W, strain ubp6, stronger effect = lower value 0.977 | locus YGL078C, strain dbp3, stronger effect = lower value 0.991 | locus YGL086W, strain mad1, stronger effect = lower value 1 | locus YGL167C, strain pmr1, stronger effect = lower value 0.978 | locus YGL173C, strain kem1, stronger effect = lower value 0.98 | locus YGL227W, strain vid30, stronger effect = lower value 0.98 | locus YGL240W, strain doc1, stronger effect = lower value 0.985 | locus YGL248W, strain PDE1, stronger effect = lower value 0.985 | locus YGL253W, strain hxk2, stronger effect = lower value 0.984 | locus YGR078C, strain PAC10, stronger effect = lower value 0.981 | locus YGR135W, strain pre9, stronger effect = lower value 0.974 | locus YGR229C, strain SMI1, stronger effect = lower value 1.01 | locus YGR252W, strain gcn5, stronger effect = lower value 1.07 | locus YHR013C, strain ard1, stronger effect = lower value 0.977 | locus YHR027C, strain rpn1, stronger effect = lower value 0.979 | locus YHR030C, strain SLT2, stronger effect = lower value 0.994 | locus YHR079C, strain IRE1 (second series), stronger effect = lower value 0.975 | locus YHR094C, strain hxt1, stronger effect = lower value 0.988 | locus YHR129C, strain ARP1, stronger effect = lower value 0.987 | locus YHR142W, strain chs7, stronger effect = lower value 0.98 | locus YHR200W, strain rpn10, stronger effect = lower value 0.978 | locus YIL066C, strain RNR3, stronger effect = lower value 0.974 | locus YIL073C, strain SPO22, stronger effect = lower value 0.981 | locus YIL125W, strain kgd1, stronger effect = lower value 0.998 | locus YIR030C, strain dcg1, stronger effect = lower value 0.981 | locus YJL092W, strain hpr5, stronger effect = lower value 0.986 | locus YJL095W, strain BCK1 (second series), stronger effect = lower value 0.99 | locus YJL095W, strain BCK1, stronger effect = lower value 0.971 | locus YJL115W, strain asf1, stronger effect = lower value 0.984 | locus YJL129C, strain trk1, stronger effect = lower value 0.996 | locus YJL134W, strain LCB3, stronger effect = lower value 0.994 | locus YJL154C, strain vps35, stronger effect = lower value 0.98 | locus YJL164C, strain tpk1, stronger effect = lower value 0.993 | locus YJL166W, strain qcr8, stronger effect = lower value 1 | locus YJL168C, strain set2, stronger effect = lower value 0.984 | locus YJL187C, strain SWE1 (second series), stronger effect = lower value 0.964 | locus YJL187C, strain SWE1, stronger effect = lower value 0.988
